Compounds without any hit were thinned out: in the full panel of roughly 83,000, 20% have a hit.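 In brief: 96-well plates, 48 h treatment, single concentration, percent growth endpoint.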 Activity calls are given as the source filed them. How the source made its calls: active means growth percent below 10; inactive means the rest.
Key:
Assay in all cases: NCI-60 one-dose screen, 48 h (100 = growth as untreated, 0 = no growth, -100 = all killed)
NCI-H23 lung = conditions: 10 µM unless noted
NCI-H226 lung = conditions: 10 µM unless noted
NCI-H322M lung = conditions: 10 µM unless noted
HOP-62 NSCLC = conditions: 10 µM unless noted
NCI-H460 lung = conditions: 10 µM unless noted
HOP-92 NSCLC = conditions: 10 µM unless noted
NCI-H522 lung = conditions: 10 µM unless noted
786-0 renal = conditions: 10 µM unless noted
COLO 205 colon = conditions: 10 µM unless noted
DU-145 prostate = conditions: 10 µM unless noted
K-562 leukemia = conditions: 10 µM unless noted
MALME-3M melanoma = conditions: 10 µM unless noted
MDA-MB-231 breast = conditions: 10 µM unless noted
RXF 393 renal = conditions: 10 µM unless noted
SF-268 CNS = conditions: 10 µM unless noted
SF-295 CNS = conditions: 10 µM unless noted
SF-539 CNS = conditions: 10 µM unless noted
UACC-257 melanoma = conditions: 10 µM
M14 melanoma = conditions: 10 µM unless noted
A549/ATCC NSCLC = conditions: 10 µM unless noted

Measured: growth

C#CCOc1ccc(C(Nc2cc(Cl)ccc2Cl)c2nnnn2C2CCCCC2)cc1 (stereo unspecified)
inactive: NCI-H23 lung 88.6% | NCI-H226 lung 85.3% | NCI-H322M lung 87.4% | HOP-62 NSCLC 86.4% | NCI-H460 lung 88.3% | HOP-92 NSCLC 72.7% | NCI-H522 lung 69.9% | 786-0 renal 90% | COLO 205 colon 107% | DU-145 prostate 97.7% | K-562 leukemia 83.5% | MALME-3M melanoma 101% | MDA-MB-231 breast 73.7% | RXF 393 renal 92.6% | SF-268 CNS 83.4% | SF-295 CNS 80.7% | SF-539 CNS 95.3% | UACC-257 melanoma 102% | M14 melanoma 92.2%

Nc1nc(-c2cccc([N+](=O)[O-])c2)c(N=Nc2cccc(Cl)c2)s1
active: HOP-92 NSCLC -13.7% | RXF 393 renal -11.4%
inactive: NCI-H23 lung 45.5% | NCI-H226 lung 58.5% | NCI-H322M lung 75.1% | HOP-62 NSCLC 46.3% | NCI-H460 lung 49.5% | NCI-H522 lung 26% | 786-0 renal 47.3% | COLO 205 colon 48.1% | DU-145 prostate 63.6% | K-562 leukemia 30.1% | MALME-3M melanoma 93.1% | MDA-MB-231 breast 47.3% | SF-268 CNS 41.4% | SF-295 CNS 53% | SF-539 CNS 55.2% | UACC-257 melanoma 77.6% | M14 melanoma 37%

CC(=O)Nc1nc2c(s1)C1=CC[C@H]3[C@@H]4CC[C@H](C(C)=O)[C@@]4(C)CC[C@@H]3[C@@]1(C)CC2
active: K-562 leukemia 8.05% | RXF 393 renal -29.3% | SF-295 CNS -16.9%
inactive: NCI-H23 lung 81.2% | NCI-H226 lung 94.8% | NCI-H322M lung 77.1% | HOP-62 NSCLC 62.8% | NCI-H460 lung 64.4% | HOP-92 NSCLC 105% | NCI-H522 lung 90.8% | 786-0 renal 25% | COLO 205 colon 57% | DU-145 prostate 85.9% | MALME-3M melanoma 72.6% | MDA-MB-231 breast 57.7% | SF-268 CNS 90.2% | SF-539 CNS 40.2% | UACC-257 melanoma 73.2% | M14 melanoma 87%

COc1ccc(-c2no[n+]([O-])c2Nc2ccccc2Br)cc1
inactive: NCI-H23 lung 91.8% | NCI-H322M lung 96.8% | HOP-62 NSCLC 84.5% | NCI-H460 lung 101% | HOP-92 NSCLC 73% | NCI-H522 lung 81.4% | A549/ATCC NSCLC 102% | 786-0 renal 106% | COLO 205 colon 107% | DU-145 prostate 106% | MALME-3M melanoma 88% | MDA-MB-231 breast 81.5% | RXF 393 renal 102% | SF-268 CNS 92.4% | SF-295 CNS 106% | SF-539 CNS 93.9% | M14 melanoma 89.3%
active: NCI-H226 lung -13%

COCCOc1ccc(-c2csc(NC(=O)CN3CCN(CCO)CC3)n2)cc1NS(=O)(=O)c1cccc2c(N(C)C)cccc12
inactive: NCI-H23 lung 78% | NCI-H226 lung 70.9% | NCI-H322M lung 68.4% | HOP-62 NSCLC 81% | NCI-H460 lung 98.2% | HOP-92 NSCLC 13.3% | NCI-H522 lung 24.1% | A549/ATCC NSCLC 92% | 786-0 renal 37.1% | COLO 205 colon 69.8% | DU-145 prostate 92.5% | MALME-3M melanoma 40.1% | MDA-MB-231 breast 79.3% | RXF 393 renal 65.1% | SF-268 CNS 90.5% | SF-295 CNS 70.3% | SF-539 CNS 61.9%
active: M14 melanoma -71.7%

Oc1ccc(CSc2nnc(-c3cnccn3)n2-c2ccccc2)c2cccnc12
active: HOP-92 NSCLC -3.39% | NCI-H522 lung 2.33% | SF-295 CNS 7.13%
inactive: NCI-H23 lung 26.9% | NCI-H226 lung 30% | NCI-H322M lung 31.2% | HOP-62 NSCLC 22.1% | NCI-H460 lung 10.4% | 786-0 renal 35.1% | COLO 205 colon 103% | DU-145 prostate 35.6% | K-562 leukemia 19.6% | MALME-3M melanoma 42.9% | MDA-MB-231 breast 32.1% | RXF 393 renal 33.7% | SF-268 CNS 22.4% | SF-539 CNS 22.7% | UACC-257 melanoma 17.4% | M14 melanoma 16.8%

O=C(c1ccc(O)cc1)[C@@H]1[C@@H]2CCCN2[C@@]2(C(=O)N(C(=O)c3ccc(F)cc3)c3ccccc32)[C@H]1c1ccc(F)cc1
inactive: NCI-H23 lung 98.5% | NCI-H226 lung 94.3% | NCI-H322M lung 98.6% | HOP-62 NSCLC 97.4% | NCI-H460 lung 99.6% | HOP-92 NSCLC 67% | NCI-H522 lung 93.7% | 786-0 renal 100% | COLO 205 colon 105% | DU-145 prostate 102% | K-562 leukemia 75.7% | MALME-3M melanoma 84.2% | MDA-MB-231 breast 82.5% | RXF 393 renal 105% | SF-268 CNS 89.9% | SF-295 CNS 96.2% | SF-539 CNS 85.4% | UACC-257 melanoma 103% | M14 melanoma 95.1%

Nc1nc(N)c2c(n1)NC(c1ccccc1)CC(c1ccc(Nc3nc(NCCO)nc(Nc4ccc(Cl)cc4)n3)cc1)=N2 (stereo unspecified)
active: HOP-62 NSCLC -69.6% | NCI-H460 lung -80.3% | 786-0 renal -86% | K-562 leukemia -40.7% | MALME-3M melanoma -89.6%
inactive: NCI-H23 lung 41.2% | NCI-H226 lung 91.9% | NCI-H322M lung 63.2% | NCI-H522 lung 41% | A549/ATCC NSCLC 75.7% | COLO 205 colon 80.8% | DU-145 prostate 41.6% | MDA-MB-231 breast 73.3% | SF-268 CNS 76.5% | SF-295 CNS 46.9% | SF-539 CNS 71.1% | UACC-257 melanoma 113% | M14 melanoma 81%

Cc1ccc(-c2csc(N/N=C/c3nc4ccccc4n3C3CC3)n2)cc1
active: NCI-H522 lung -72.4% | COLO 205 colon 8.64% | K-562 leukemia -55.8% | MALME-3M melanoma -72.9%
inactive: NCI-H23 lung 82.9% | NCI-H226 lung 64.2% | NCI-H322M lung 91.5% | HOP-62 NSCLC 74.9% | NCI-H460 lung 84.4% | A549/ATCC NSCLC 41.1% | 786-0 renal 108% | DU-145 prostate 105% | MDA-MB-231 breast 80.4% | RXF 393 renal 71.6% | SF-268 CNS 80.1% | SF-295 CNS 96.8% | SF-539 CNS 66% | UACC-257 melanoma 79.7% | M14 melanoma 89%

ClC(Cl)c1nc(-c2cccs2)n2nc(-c3ccccc3)cc2n1
inactive: NCI-H226 lung 82.6% | NCI-H522 lung 75.1% | 786-0 renal 40.2% | K-562 leukemia 27.9% | MALME-3M melanoma 67.7% | UACC-257 melanoma 16.3%
active: NCI-H23 lung 4.85% | NCI-H322M lung -28.8% | HOP-62 NSCLC -6.27% | NCI-H460 lung -40.1% | A549/ATCC NSCLC -16.1% | COLO 205 colon -40.7% | DU-145 prostate -24.3% | MDA-MB-231 breast -26.9% | RXF 393 renal -73.2% | SF-268 CNS 6.38% | SF-295 CNS -27.6% | SF-539 CNS -44%

O=c1[nH]c(CCl)nc2c1cnn2-c1ccccc1
inactive: NCI-H23 lung 101% | NCI-H226 lung 110% | NCI-H322M lung 101% | HOP-62 NSCLC 125% | NCI-H460 lung 101% | NCI-H522 lung 103% | 786-0 renal 77.9% | COLO 205 colon 114% | DU-145 prostate 98.6% | K-562 leukemia 87.5% | MALME-3M melanoma 110% | MDA-MB-231 breast 101% | RXF 393 renal 94.1% | SF-268 CNS 99.9% | SF-295 CNS 110% | SF-539 CNS 97.1% | UACC-257 melanoma 96.2% | M14 melanoma 95.7%

Nc1cc(F)ccc1NC(=O)c1ccc(NC(=O)C/C=C/c2cccnc2)cn1
inactive: NCI-H23 lung 32% | NCI-H226 lung 46.8% | NCI-H322M lung 40.2% | HOP-62 NSCLC 29.6% | NCI-H460 lung 30% | A549/ATCC NSCLC 31.5% | 786-0 renal 41.8% | K-562 leukemia 20% | MALME-3M melanoma 11.6% | MDA-MB-231 breast 45.3% | SF-268 CNS 30.8% | SF-295 CNS 22.3% | UACC-257 melanoma 17.8%
active: NCI-H522 lung -4.98% | COLO 205 colon 1.22% | DU-145 prostate -3.71% | RXF 393 renal -17.5% | SF-539 CNS 6.21%

O=C(c1cccc(F)c1)n1ccc2cc(NC(=S)Nc3cccnc3)ccc21
inactive: NCI-H23 lung 100% | NCI-H226 lung 112% | NCI-H322M lung 99% | HOP-62 NSCLC 106% | NCI-H460 lung 98.6% | NCI-H522 lung 87.1% | A549/ATCC NSCLC 98.7% | 786-0 renal 80.5% | COLO 205 colon 115% | DU-145 prostate 102% | K-562 leukemia 96% | MALME-3M melanoma 92.7% | MDA-MB-231 breast 106% | RXF 393 renal 108% | SF-268 CNS 95.7% | SF-295 CNS 97.3% | SF-539 CNS 99.8% | UACC-257 melanoma 97.4%

Brc1cccc(/C=N/Nc2nc(N/N=C/c3cccc(Br)c3)nc(N3CCOCC3)n2)c1
active: MALME-3M melanoma -54% | RXF 393 renal -68%
inactive: NCI-H23 lung 43.1% | NCI-H226 lung 43.3% | NCI-H322M lung 52.8% | HOP-62 NSCLC 52.3% | NCI-H460 lung 41.2% | NCI-H522 lung 33.6% | A549/ATCC NSCLC 42.6% | 786-0 renal 24.5% | COLO 205 colon 23.8% | DU-145 prostate 27.3% | K-562 leukemia 14.5% | MDA-MB-231 breast 66.1% | SF-268 CNS 68.4% | SF-295 CNS 29.1% | SF-539 CNS 56.4% | UACC-257 melanoma 35.9% | M14 melanoma 31.7%

Oc1ccc(CSc2nnc(-c3cnccn3)o2)c2cccnc12
active: NCI-H460 lung 2.29% | NCI-H522 lung 7.24% | MALME-3M melanoma -6.87% | SF-295 CNS -7.6% | UACC-257 melanoma 6.92%
inactive: NCI-H23 lung 12.1% | NCI-H226 lung 23.6% | NCI-H322M lung 31.6% | HOP-62 NSCLC 20.9% | A549/ATCC NSCLC 20.9% | 786-0 renal 24.5% | COLO 205 colon 85.4% | DU-145 prostate 26.1% | K-562 leukemia 10.2% | MDA-MB-231 breast 31% | RXF 393 renal 20.6% | SF-268 CNS 22.9% | SF-539 CNS 18.6% | M14 melanoma 28.6%

O=S(=O)(Nc1ccc(-n2cnc3cc(-c4ccc(O)cc4)ccc32)cc1)C1CC1
inactive: NCI-H23 lung 101% | NCI-H226 lung 96.2% | NCI-H322M lung 90.9% | HOP-62 NSCLC 86.8% | NCI-H460 lung 88.7% | HOP-92 NSCLC 115% | NCI-H522 lung 73.7% | 786-0 renal 86.6% | COLO 205 colon 123% | DU-145 prostate 95.3% | K-562 leukemia 59.8% | MALME-3M melanoma 98.5% | MDA-MB-231 breast 84.3% | SF-268 CNS 83.3% | SF-295 CNS 90.1% | SF-539 CNS 71.8% | UACC-257 melanoma 98.2% | M14 melanoma 96.6%

— PubChem BioAssay (NCI)
